Test results: PubChem BioAssay AID1159580 (chemical genetic matrix, 2015)
Several values for one entry are separate records, joined by “and”; a condition that tells them apart may be missing. Equal entries are not always repeated. Out of some 5,500 compounds screened, about 2,000 (36%) were called active. Inconclusive results (about 18%) are left out. Rule as the data show it: active = normalized growth mostly below about 0.91 (no sharp cut-off); inconclusive = no clear call, values can overlap the other calls; inactive = mostly above about 0.92. The list shows a part of the results.

Experiment: chemical genetic growth profiling, strain panel (AID 1159580);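 also: tested at 20 µM; growth read once vehicle control cultures reached saturation at 30 °C; 1 = growth at the plate median or of vehicle wells; lower values mean less growth of the strain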
Settings: S. cerevisiae deletion strains, growth OD

Measured: normalized growth

C[C@@H]1CC[C@@]2(OC1)O[C@H]1CC3C4CC[C@H]5C[C@@H](O)CC[C@]5(C)C4CC[C@]3(C)[C@H]1[C@@H]2C (stereo not given in full)
inactive: locus YAL013W, strain DEP1, active compounds read low 0.985 | locus YAL021C, strain ccr4, active compounds read low 1.02 | locus YAL026C, strain drs2, active compounds read low 1.01 | locus YAL030W, strain snc1, active compounds read low 0.994 | locus YBL061C, strain skt5, active compounds read low 1 | locus YBR009C, strain hhf1, active compounds read low 0.99 | locus YBR021W, strain FUR4, active compounds read low 1.11 | locus YBR023C, strain chs3, active compounds read low 1 | locus YBR171W, strain sec66, active compounds read low 0.994 | locus YBR229C, strain ROT2, active compounds read low 0.988 | locus YBR231C, strain swc5, active compounds read low 0.988 | locus YBR279W, strain paf1, active compounds read low 0.996 | locus YCL011C, strain gbp2, active compounds read low 0.994 | locus YCL016C, strain dcc1, active compounds read low 0.998 | locus YCL029C, strain bik1, active compounds read low 0.978 | locus YCL061C, strain MRC1, active compounds read low 0.987 | locus YCL069W, strain vba3, active compounds read low 1 | locus YCR088W, strain abp1, active compounds read low 0.986 | locus YDL005C, strain med2, active compounds read low 0.999 | locus YDL035C, strain GPR1, active compounds read low 1.02 | locus YDL040C, strain nat1, active compounds read low 0.998 | locus YDL074C, strain BRE1, active compounds read low 1 | locus YDL101C, strain DUN1, active compounds read low 0.983 | locus YDL134C, strain PPH21, active compounds read low 0.972 | locus YDL185W, strain tfp1, active compounds read low 0.954 | locus YDL192W, strain arf1, active compounds read low 0.978 | locus YDR001C, strain nth1, active compounds read low 0.997 | locus YDR069C, strain doa4, active compounds read low 0.993 | locus YDR101C, strain arx1, active compounds read low 1.01 | locus YDR137W, strain rgp1, active compounds read low 1 | locus YDR159W, strain sac3, active compounds read low 1 | locus YDR162C, strain NBP2, active compounds read low 0.994 | locus YDR195W, strain ref2 0.989 | locus YDR297W, strain sur2, active compounds read low 0.988 | locus YDR318W, strain mcm21, active compounds read low 0.977 | locus YDR334W, strain swr1, active compounds read low 0.993 | locus YDR335W, strain msn5, active compounds read low 0.996 | locus YDR388W, active compounds read low 0.981 | locus YDR392W, strain spt3, active compounds read low 0.981 | locus YDR502C, strain sam2, active compounds read low 0.992 | locus YEL003W, strain gim4, active compounds read low 0.994 | locus YEL037C, strain rad23, active compounds read low 0.989 | locus YEL061C, strain CIN8 (second series), active compounds read low 0.992 | locus YER015W, strain faa2, active compounds read low 0.996 | locus YER016W, strain bim1, active compounds read low 0.998 | locus YER110C, active compounds read low 0.969 | locus YER111C, strain swi4, active compounds read low 0.994 | locus YER155C, strain BEM2 (second series), active compounds read low 0.977 | locus YER155C, strain BEM2, active compounds read low 0.999 | locus YER167W, strain BCK2, active compounds read low 0.997 | locus YFR010W, strain ubp6, active compounds read low 1 | locus YGL078C, strain dbp3, active compounds read low 0.956 | locus YGL086W, strain mad1, active compounds read low 0.993 | locus YGL167C, strain pmr1, active compounds read low 0.999 | locus YGL173C, strain kem1, active compounds read low 0.998 | locus YGL227W, strain vid30, active compounds read low 0.987 | locus YGL240W, strain doc1, active compounds read low 1.01 | locus YGL248W, strain PDE1, active compounds read low 0.988 | locus YGL253W, strain hxk2, active compounds read low 1 | locus YGR135W, strain pre9, active compounds read low 0.941 | locus YGR252W, strain gcn5, active compounds read low 1 | locus YHR013C, strain ard1, active compounds read low 0.988 | locus YHR027C, strain rpn1, active compounds read low 0.992 | locus YHR030C, strain SLT2, active compounds read low 0.985 and 1 | locus YHR079C, strain IRE1 (second series), active compounds read low 0.987 | locus YHR079C, strain IRE1, active compounds read low 0.993 | locus YHR094C, strain hxt1, active compounds read low 0.97 | locus YHR129C, strain ARP1, active compounds read low 0.991 | locus YHR142W, strain chs7, active compounds read low 1.03 | locus YHR200W, strain rpn10, active compounds read low 0.997 | locus YIL066C, strain RNR3, active compounds read low 1 | locus YIL073C, strain SPO22, active compounds read low 0.892 | locus YIL125W, strain kgd1, active compounds read low 0.979 | locus YIR030C, strain dcg1, active compounds read low 0.977 | locus YJL092W, strain hpr5, active compounds read low 0.99 | locus YJL095W, strain BCK1 (second series), active compounds read low 0.989 | locus YJL095W, strain BCK1, active compounds read low 0.979 and 0.99 | locus YJL115W, strain asf1, active compounds read low 0.976 | locus YJL129C, strain trk1, active compounds read low 0.977 | locus YJL134W, strain LCB3, active compounds read low 0.993 | locus YJL154C, strain vps35, active compounds read low 0.99 | locus YJL164C, strain tpk1, active compounds read low 0.996 | locus YJL166W, strain qcr8, active compounds read low 0.989 | locus YJL168C, strain set2, active compounds read low 0.977 | locus YJL187C, strain SWE1 (second series), active compounds read low 0.977
